Assay outcomes deposited in PubChem by National Center for Advancing Translational Sciences (NCATS).
Shown are actives, neighbours in structure and some others; about 19% of the full set was active somewhere.
IL1B secr inh: inhibitors of inflammasome signaling (IL-1 beta secretion) | activity change, % at 57.5 µM | THP-1 LPS/ATP IL-1B secretion, AlphaLISA, 16 h; hits give low values | 360,000 compounds, 4.7% hits; in the data active means activity change below about -50%; inconclusive means mostly about -30% to -49%; further: on the % scale 0 is the no-effect control and ±100 the full control effect
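THP-1 cells pretreated 1 hr with compounds (up to 57.5 uM final), then stimulated with LPS (250 ng/mL final) plus ATP (1.25 mM final); secreted IL-1B measured by AlphaLISA after 16 hr, decreased signal indicating inhibition.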
DT40 TDP1 CPT: growth inhibition of DT40 Tdp1-/-;hTDP1 cells with camptothecin (screen for TDP1 inhibitors) | chicken DT40 Tdp1-/-;hTDP1 cells + 20 nM CPT, ATP luminescence, 48 h | Potency, µM (series often up to 46.2 µM), inactives show at the top dose activity change, negative = growth inhibition, most hits filed as inhibitors | 420,000 compounds, 12% hits; further: potency means the concentration at half of the fitted maximal effect; on the % scale 0 is the no-effect control and ±100 the full control effect; nearly all actives have a fitted effect of over 55% in size
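Chicken DT40 Tdp1-/- cells complemented with human TDP1, 400 cells/well, exposed to compounds plus 20 nM camptothecin for at least 48 h at 37 C; viability read as ATP content by CellTiter-Glo luminescence.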
TDP1 cell noCPT: qHTS for Inhibitors of human tyrosyl-DNA phosphodiesterase 1 (TDP1): qHTS in cells in absence of CPT; DT40 Tdp1-/- hTDP1 cells, no CPT, ATP luminescence, 48 h; 420,000 compounds, 15% hits; Potency, µM (highest dose often 46.2 µM), for inactives: top-dose activity change, negative = growth inhibition, hits mostly inhibitors; further: potency means the concentration at half of the fitted maximal effect; on the % scale 0 is the no-effect control and ±100 the full control effect; nearly all actives have a fitted effect of over 55% in size
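DT40 Tdp1-/-;hTDP1 cells, no CPT (DMSO vehicle only), 400 cells/well; compounds pin-transferred; ≥48 hr, 37 °C; CellTiter-Glo 30 min RT dark, luminescence read.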
SW480 rereplic: induces DNA re-replication in SW480 colon adenocarcinoma cells; AID 624297; SW480 DNA re-replication, Hoechst DNA content imaging, 48 h; 340,000 compounds, 1.8% hits; Potency, µM (titrated, usually from 46.1 µM), without a hit: top-dose re-replication activation, actives largely listed as activators; further: potency means the concentration at half of the fitted maximal effect; % of control where 0% means no effect; nearly all actives have a fitted effect of over 55% in size
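Hoechst fluorescence of nuclei (405 nm excitation, 500-530 nm emission) measured by plate-scanning imager after 48 hr compound exposure at 37 C; re-replication scored as increased number of nuclei with elevated intensity.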
MCF10A rerep: induces DNA re-replication in MCF 10a normal breast cells; Potency, µM (top dose mostly 46.1 µM), for inactives: at the top dose activity, positive = re-replication, most hits filed as activators; MCF 10A DNA re-replication, Hoechst nuclear intensity, 48 h; 350,000 compounds, 2.9% hits; further: potency means the concentration at half of the fitted maximal effect; % of control where 0% means no effect; nearly all actives have a fitted effect of over 50% in size
Chronic BCR inh: chronic active BCR signaling inhibition. Potency, µM (doses to about 46.1 µM), without a hit: at the top dose activity change, negative = inhibition, actives largely listed as inhibitors. 340,000 compounds, 0.05% hits. ABC-DLBCL IkBa-CBG/CBR reporter, luminescence ratio, 4 h; active means well fitted inhibition curve with a large enough effect in the signal ratio, with a control signal flat, not every such curve was filed as active; inconclusive means small, poorly fitted or top-dose-only effect, or effect the other way, or a change in a side signal; the % refers to the signal ratio;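 further: potency means the concentration at half of the fitted maximal effect; plate controls were basal doxycycline-induced cells for no effect and cells given 10 µM MG132 for full effect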
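Cell line TMD8 (human ABC DLBCL), stably expressing tet-inducible CBG68-IkBa fusion and CBR; IMDM/0.5% FBS; cpd up to 46 uM; dox induction, 4 h, 37C/5% CO2; dual luminescence; green/red ratio; MG132 control.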
* marks the source's active call; other numbers are inactive results; ? = inconclusive; nt = no result shown. Unless noted, the call rests on the fitted dose curve; in most records, active means well fitted curve in the direction sought with a large enough effect; inconclusive means small, poorly fitted or top-dose-only effect, or another doubt; inactive means no such curve, though single readings can be large; an effect the other way counts as inactive or inconclusive.

SMILES	IL1B secr inh	DT40 TDP1 CPT	TDP1 cell noCPT	SW480 rereplic	MCF10A rerep	Chronic BCR inh
CCc1c(C)sc(NC(=O)C2CC(c3c(F)cccc3Cl)=NO2)c1C#N (configuration not stated)	-18.0	16.4µM*	?	?	17.3%	4.1%
CCCCC[C@@H](C)N1C[C@H](COCc2ccccc2)Oc2cc(N3CCC[C@H]3C(N)=O)ccc2S1(=O)=O	-10.8	2.91µM*	6.51µM*	nt	nt	nt
COc1ccc2nc(NC(=O)C3CCN(S(=O)(=O)c4cccnc4)CC3)sc2c1	-23.3	11.6µM*	14.6µM*	18.9%	23.8%	-3.7%
Cc1ccc(C(=O)Cc2ccccc2)cc1	-14.0	9.1%	15.2%	-4.7%	3.9%	nt
COc1ccc(-c2cc(CCCC(=O)NCc3ccccn3)no2)cc1	1.3	?	16.4µM*	6.4%	1.4%	1.6%
O=C(Nc1ccc2oc(-c3ccccc3)nc2c1)c1ccc2ccccc2c1	nt	?	-7.5%	nt	nt	nt
CCOc1ccc(CCNC(=O)CCc2cn(Cc3ccc(C)cc3)c3ccccc23)cc1	nt	?	11.6µM*	nt	nt	nt
CC1CCN(CCOCCOc2ccccc2-c2ccccc2)CC1	?	23.1µM*	?	26.7%	?	-2.7%
CC(=O)N1CCN(Cc2cc(=O)oc3cc(C)cc(C)c23)CC1	-15.3	-1.7%	-15.1%	nt	nt	nt
CCN1CCN(C(c2cccc(F)c2)c2c(O)cc(C)n(CCOC)c2=O)CC1 (configuration not stated)	nt	-3.4%	-0.9%	nt	nt	nt
Cn1c(SCC(=O)NNC(=O)c2ccccc2Br)nnc1C(F)(F)F	-8.0	-5.0%	-0.9%	-2.1%	-0.4%	0.1%
CCOC(=O)C1CCN(S(=O)(=O)c2ccc(CC)cc2)CC1	21.4	20.6µM*	?	1.4%	?	11.3%
O=C(C1CCCN(S(=O)(=O)c2ccc(Br)s2)C1)N1CCN(c2ccccc2)CC1 (configuration not stated)	-16.0	18.4µM*	13µM*	-28.1%	?	-10.6%
NC(=S)N/N=C/c1ccc(-c2cc(Cl)cc(Cl)c2)o1	-18.0	5.8µM*	2.06µM*	-2.7%	13µM*	nt
CC(C)NC(=O)C1CCN(C(=O)c2cc3sccc3n2Cc2ccc(Cl)cc2)CC1	nt	1.64µM*	1.46µM*	nt	nt	nt
O=C(O)c1cc(=O)c2ccc(Cl)cc2[nH]1	nt	15.4%	16.1%	nt	nt	nt
CCn1nc(C(=O)NNC(=O)c2cc(Cl)ccc2OC)c2ccccc2c1=O	37.8	?	?	5.1%	25.7%	-9.9%
COc1cc(C)c(NC(=S)Nc2cccc(Cl)c2C)cc1OC	-21.4	-0.7%	-4.0%	-2.3%	4.7%	-1.6%
CCOC(=O)c1c(NC(=O)CSc2nnc(-c3ccccc3)n2CC)sc(C(C)=O)c1C	-15.6	?	?	9.4%	?	?
Cc1ccc(CNC(=O)COC(=O)C2CC2)cc1	1.3	-0.5%	3.6%	-2.2%	1.6%	5.0%
CCCCCNC(=O)Cc1ccc(S(=O)(=O)N2CCOCC2)s1	1.4	12.2%	-4.7%	-3.7%	-0.8%	-1.2%
Cc1ccc(S(=O)(=O)N2CCC(=O)N(C(COCc3cccc(Cl)c3)Cc3ccccc3)CC2)cc1 (configuration not stated)	10.0	-90.9%	18.4µM*	-3.9%	?	0.8%
O=C1/C(=N\S(=O)(=O)c2cccs2)C([n+]2ccc(CCCc3ccccc3)cc2)=C([O-])c2ccccc21	49.5	-11.6%	-28.6%	?	11.0%	?
COc1ccc(-n2c(=O)c(C)nc3cncnc32)cc1	nt	11.3%	-7.5%	nt	nt	nt
Cc1cccn2c(NCc3ccc4c(c3)OCO4)c(-c3ccc(O)cc3)nc12	-3.4	-3.9%	-27.3%	-1.6%	?	?
SMILES	IL1B secr inh	DT40 TDP1 CPT	TDP1 cell noCPT	SW480 rereplic	MCF10A rerep	Chronic BCR inh
CCNC(=O)C1CCCN(C(=O)c2cnc3ccccc3n2)CC1 (configuration not stated)	0.0	12.4%	-7.0%	nt	nt	nt
O=C(COC(=O)c1cccc2c1C(=O)c1ccccc1C2=O)NC1CCCCC1	-131.8*	?	?	-5.8%	84.8%	8.5%
Cc1ccc(C(=O)COC(=O)c2cc(-c3ccccc3)nc3ccccc23)cc1C	nt	24.5%	19.6%	nt	nt	nt
CCOc1ccccc1NC(=O)Cn1cc(C(=O)c2ccc(Cl)cc2)c(=O)c2ccc(C)nc21	nt	?	14.6µM*	nt	nt	nt
O=C(Nc1ccccc1)/C(=C/c1ccc(O)cc1)NC(=O)c1ccco1	-6.6	11.9%	4.4%	-1.5%	-21.1%	1.7%
O=C(O)c1cc(O)ccc1NC(=O)c1cccc2ccccc12	23.8	-6.2%	-18.6%	?	1.0%	?
COc1cccc(N2CCN(C(=S)Nc3cc(C)cc(C)c3)CC2)c1	8.3	6.51µM*	6.51µM*	?	11.2µM*	0.2%
COc1ccc2nc(NC(=O)c3ccc(S(=O)(=O)N4CCCC(C)C4)cc3)sc2c1 (configuration not stated)	nt	16.4µM*	11.6µM*	nt	nt	nt
O=C(CCNC(=O)c1ccc([N+](=O)[O-])cc1)Oc1ccc(F)c(F)c1	-4.3	-5.8%	-15.4%	-12.1%	1.0%	?
COc1ccc(-c2cn[nH]c2-c2ccc(O)cc2O)cc1	-10.9	?	?	2.1%	-3.1%	-4.4%
CN(C)c1ccc(C=C2C(=O)c3ccccc3C2=O)cc1	nt	-5.5%	-20.5%	nt	nt	nt
CCCC1CC(=O)NC1(C(=O)OCC)C(=O)OCC (configuration not stated)	-19.9	7.8%	-0.1%	-2.0%	-3.0%	nt
COc1cccc(C(=O)Nc2ccc(C(=O)c3ccccc3)cc2)c1	-5.1	-18.9%	16.4µM*	-11.3%	9.8%	-1.6%
